test system: PDGFRA
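Also: kd values determined as follow-up on hits from a single-replicate KINOMEscan panel screen.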

**Q.** How did the Kd turn out when Cc1ccc(NC(=O)c2cccc(C#N)c2)cc1-c1ccc(C(=O)Nc2ccncc2)cc1 [GSK1398463] was run?
**A.** 170 nM

**Q.** How did the Kd turn out when Cn1ccc2ncnc(Oc3ccc(NC(=O)Nc4cccnc4)c(Cl)c3)c21 was run?
**A.** 110 nM

**Q.** How did the Kd turn out when O=C(Nc1ccccc1)Nc1ccc(Oc2ccc3nccn3n2)cc1 was run?
**A.** 71 nM

test system: PDGFRB

**Q.** How did the Kd turn out when COc1cc2c(Nc3cccc(NC(=O)c4ccccc4)c3)ncnc2cc1OCCCN1CCOCC1 [GSK223810] was run?
**A.** 560 nM

**Q.** For Cc1ccc(NC(=O)c2cccc(C#N)c2)cc1-c1ccc(C(=O)Nc2ccncc2)cc1 [GSK1398463], which Kd is on record?
**A.** 13 nM

**Q.** For Cn1ccc2ncnc(Oc3ccc(NC(=O)Nc4cccnc4)c(Cl)c3)c21, which Kd is on record?
**A.** 95 nM

**Q.** Which Kd does the source give for O=C(Nc1ccccc1)Nc1ccc(Oc2ccc3nccn3n2)cc1 here?
**A.** 62 nM

**Q.** With CC(=O)Nc1n[nH]c2ncc(-c3ccccc3)cc12 [SB-548492] as the compound, how does the Kd read?
**A.** 270 nM

**Q.** Which Kd does the source give for O=C(Nc1n[nH]c2nc(-c3ccco3)c(Br)cc12)c1ccc(CN2CCCC2)cc1.O=C(O)[C@H](O)[C@@H](O)C(=O)O [SB-742352] here?
**A.** 67 nM

**Q.** How did the Kd turn out when COc1ccc(NC(=O)Nc2ccc(C)c(-c3ccc(C(=O)Nc4ccncc4)cc3)c2)cc1 [GSK1398475] was run?
**A.** 48 nM
